In PubChem BioAssay AID1851 (National Center for Advancing Translational Sciences (NCATS), 2009):
Screen size: about 16,000 compounds; about 5,700 (36%) were called active. Not shown: some 24% with an inconclusive outcome. The call rests on the fitted dose curve; in most records, active means well fitted curve in the direction sought with a large enough effect; inconclusive means small, poorly fitted or top-dose-only effect, or effect the other way; inactive means no such curve, though single readings can be large or run the other way. Some of the results follow.

What follows are compounds tested against Cytochrome P450 1A2 (Homo sapiens) (UniProt P05177) (assay: Cytochrome panel assay with activity outcomes). Settings: recombinant CYP, pro-luciferin dealkylation, luminescence, p450-cyp1a2; series mostly up to 57.1 µM.
Cytochrome P450 1A2 (Homo sapiens), sequence (P05177 whole entry, looked up): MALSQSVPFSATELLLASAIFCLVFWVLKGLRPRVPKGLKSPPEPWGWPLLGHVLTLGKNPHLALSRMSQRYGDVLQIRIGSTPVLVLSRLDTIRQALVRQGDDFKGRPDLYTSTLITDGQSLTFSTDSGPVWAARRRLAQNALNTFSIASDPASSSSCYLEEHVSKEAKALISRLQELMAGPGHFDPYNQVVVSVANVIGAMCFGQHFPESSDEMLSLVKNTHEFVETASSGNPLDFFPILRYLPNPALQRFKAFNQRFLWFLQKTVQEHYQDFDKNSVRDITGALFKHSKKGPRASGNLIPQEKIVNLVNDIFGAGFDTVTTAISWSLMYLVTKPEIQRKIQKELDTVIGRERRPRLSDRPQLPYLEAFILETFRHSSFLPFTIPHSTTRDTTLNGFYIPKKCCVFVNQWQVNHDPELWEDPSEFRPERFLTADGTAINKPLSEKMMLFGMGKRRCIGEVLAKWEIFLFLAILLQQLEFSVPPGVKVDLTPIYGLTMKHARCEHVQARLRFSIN
On the % scale 0 is the no-effect control and ±100 the full control effect.

| Structure (SMILES) | AC50 | activity, negative = inhibition |
| --- | --- | --- |
| O=[N+]([O-])O[C@H]1CO[C@H]2[C@H]1OC[C@@H]2O[N+](=O)[O-] | inactive |  |
| CC1=NCCc2c1[nH]c1cc(O)ccc21 | 12600 nM (active) |  |
| C[C@@]12CC[C@H]3[C@@H](CC[C@@H]4C[C@H]5S[C@H]5C[C@]43C)[C@H]1CC[C@H]2O | 25.1 nM (active) |  |
| C[N+]1(C)[C@@H]2CC[C@H]1CC(OC(=O)[C@@H](CO)c1ccccc1)C2 (stereo partly specified) | inactive |  |
| O=C(O)c1ccccc1-c1c2cc(Br)c(=O)cc-2oc2[c]([Hg])c(O)c(Br)cc12 | 15800 nM (active) |  |
| CC[C@@]1(c2ccc(N)cc2)CCC(=O)NC1=O | inactive |  |
| C[C@@]12CC(=O)[C@H]3[C@@H](CCC4=CC(=O)CC[C@]43C)[C@H]1CCC2=O | inactive |  |
| OC(c1ccccc1)(c1ccccc1)C1CCCN1 (stereo unspecified) | 15800 nM (active) |  |
| COc1cc(CCN)ccc1O | inactive |  |
| C[C@]1(C(=O)O)[C@@H]2CC[C@@H](O2)[C@@]1(C)C(=O)O | inactive |  |
| CCCC[N+]12CCC(CC1)C(C(=O)c1cccs1)C2 (stereo unspecified) | inactive |  |
| CCC1=C(C[C@H]2NCCc3ccccc32)C[C@@H]2c3cc(OC)c(OC)cc3CCN2C1 |  | -7.08% [at 11.4 µM] (inactive) |
| NCC#Cc1ccccc1 | 3160 nM (active) |  |
| C[C@@]12CC[C@H](O)C[C@@H]1CC[C@H]1[C@H]2CC[C@@]2(C)[C@@H](C3=CC(=O)OC3)CC[C@]12O |  | -0.912% [at 25.6 µM] (inactive) |
| N#Cc1ccc(CN2CCCC3(CCN(C(=O)Oc4ccccc4)CC3)C2)cc1 | inactive |  |
| Cc1cc(C)c(-n2c(O)c(C=NCCN3CCOCC3)c(=O)[nH]c2=O)c(C)c1 | inactive |  |
| O=c1ccc2[nH]cc(C3=CCNCC3)c2[nH]1 | inactive |  |
| CC(C)Oc1cccnc1N(C)C1CCN(Cc2ccccc2)CC1 | inactive |  |
| CC[C@H](C)C(=O)O[C@@H]1[C@H](O)[C@@H]2[C@H](CN3C[C@@H](C)CC[C@@H]3[C@@]2(C)O)[C@@H]2C[C@@]34O[C@@]5(O)[C@@H](OC(=O)[C@](C)(O)CC)CC[C@@]3(C)[C@H]5[C@H](OC(C)=O)[C@@H](OC(C)=O)[C@H]4[C@]12O | inactive |  |
| S=C(Nc1ccc(Cl)cc1)NC1CC2CCCC(C1)N2C1CCCC1 (stereo unspecified) | inactive |  |
| COC1=C[C@H]2C3=C([C@H]2C1=O)[C@H](NC(C)=O)CCc1cc(OC)c(OC)c(OC)c13 | inactive |  |

| Structure (SMILES) | AC50 | activity, negative = inhibition |
| --- | --- | --- |
| C=C[C@]12CN(C)[C@H]3C1[C@@]1(C(=O)Nc4ccccc41)[C@H]1C[C@H]2[C@H]3CO1 | inactive |  |
| COc1ccc2[nH]c3c(c2c1)CCNC3 | 3160 nM (active) |  |
| CCCCN1C(=O)/C(=C/c2ccc(N(C)C)cc2)C(=O)N(Cc2ccco2)C1=O | 15800 nM (active) |  |
| CC(C)(C)c1o[nH]c(=O)c1C[C@H](N)C(=O)O | inactive |  |
| CC(C)CN1CCC2(CC1)CCN(C(=O)Oc1ccccc1)CC2 | inactive |  |
| C[C@@]12CC[C@H]3[C@@H](CCC4=CC(=O)CC[C@]43C)[C@H]1CC[C@H]2C(=O)CO | inactive |  |
| COc1cc(-c2ccc(=O)[nH]n2)ccc1OC(F)F | 2510 nM (active) |  |
| NCc1cc(=O)[nH]o1 | inactive |  |
| O=C1C=C2C=C[C@H]3C[C@@]2(O1)[C@H]1CCCCN31 | inactive |  |
| C=C[C@H]1CN2CC[C@@H]1C[C@H]2[C@@H](O)c1ccnc2ccccc12 | inactive |  |
| COc1ccc2[nH]c3c(c2c1)CCN=C3C | 1580 nM (active) |  |
| CN(C)[C@@H]1C(=O)C(C(N)=O)=C(O)[C@]2(O)C(=O)C3=C(O)c4c(O)cccc4[C@@](C)(O)[C@H]3[C@H](O)[C@@H]12 |  | -18.3% [at 25.6 µM] (inactive) |
| COc1ccc(Cl)cc1NC(=O)NCCCl | 2820 nM (active) |  |
| C[N+]1(C)[C@@H]2CC(OC(=O)[C@@H](CO)c3ccccc3)C[C@@H]1[C@H]1O[C@H]12 (stereo partly specified) |  | -22.8% [at 11.4 µM] (inactive) |
| CN1CC[C@@]23c4ccccc4N[C@H]1[C@]21CCN(C)[C@@H]3Nc2ccccc21 |  | -4.88% [at 25.6 µM] (inactive) |
| C[C@@]12CC[C@H](O)C[C@@H]1CC[C@H]1[C@@H]2C[C@@H](O)[C@]2(C)[C@@H](C3=CC(=O)OC3)CC[C@]12O | inactive |  |
| C[C@@H](N)Cn1ccc2cc(F)c(Cl)cc21 | 50.1 nM (active) |  |
| N#C/C(=C\c1ccc(O)c(O)c1)C(=O)NCCCNC(=O)/C(C#N)=C/c1ccc(O)c(O)c1 | inactive |  |
| CC(C)N(CC[C@@](C(N)=O)(c1ccccc1)c1ccccn1)C(C)C | inactive |  |
| C[C@H](N)[C@H](O)c1ccc(O)c(O)c1 | inactive |  |
| C[C@H](CC(C#N)(c1ccccc1)c1ccccc1)N1CCCCC1 |  | 7.09% [at 2.29 µM] (inactive) |

| Structure (SMILES) | AC50 | activity, negative = inhibition |
| --- | --- | --- |
| CC(C)(C)C(=O)CP(=O)(O)O |  | -9.4% [at 11.4 µM] (inactive) |
| NC1=Nc2ccccc2Oc2ccccc21 | 12600 nM (active) |  |
| CN1C(=O)C(=Cc2ccc(N3CCCCCC3)o2)C(=O)N(C)C1=S | 1580 nM (active) |  |
| C[As+](C)(c1ccc(Br)c([N+](=O)[O-])c1)c1ccc(Br)c([N+](=O)[O-])c1.O=[N+]([O-])O |  | -12.7% [at 11.4 µM] (inactive) |
| C[C@]12N[C@H](Cc3ccccc31)c1ccccc12 | inactive |  |
| c1ccc(N2CCC3(CCNCC3)CC2)nc1 | inactive |  |
| NC(=O)CN1CCCC1=O | inactive |  |
| COc1cc(/C=N/NC(=O)CN2CC(c3ccccc3)CC2=O)ccc1OC(=O)N(C)C (stereo unspecified) | inactive |  |
| O=C(O)/C=C(\CC(=O)O)C(=O)O |  | -6.78% [at 11.4 µM] (inactive) |
| CNC[C@H](O)c1ccc(O)c(OC)c1 | inactive |  |
| c1ccc(CN2CCN(Cc3ccc4c(c3)OCCO4)CC2)cc1 | inactive |  |
| O=C(CNS(=O)(=O)c1cccs1)N1CCC2(CC1)OCCO2 | inactive |  |
| COc1ccc2c3c([nH]c2c1)C(C)=NCC3 | 794 nM (active) |  |
| N[C@H](C(=O)O)c1cc(=O)[nH]o1 | inactive |  |
| C[C@H](N)c1cccc(Cl)c1Cl | 1260 nM (active) |  |
| NCCCP(=O)(O)O | inactive |  |
| CCCN(CCC)[C@@H]1CCc2cccc(O)c2C1 | inactive |  |
| NCC[Se][Se]CCN | 3160 nM (active) |  |
| CC1=C(CC[C@H](C)CO)O[C@@H]2C[C@@H]3[C@H]4CC[C@H]5C[C@@H](O)CC[C@]5(C)[C@@H]4CC(=O)[C@@]3(C)[C@@H]12 |  | -21.1% [at 2.29 µM] (inactive) |
